Out of some 4,100 compounds screened, about 1,600 (39%) were called active. Roughly 25% stayed inconclusive and do not appear here. Some of the results follow. Unmarked numbers belong to inactive results. Calls come from the whole dose curve; as a rule, active = well fitted inhibition curve with a large enough effect; inconclusive = small, poorly fitted or top-dose-only effect; inactive = no such curve, though single readings can be large or run the other way.
Test: qHTS Validation assay for Inhibitors of Plasmodium falciparum Dd2 growth in vitro; note: nearly all actives have a fitted effect of over 70% in size
Conditions: P. falciparum Dd2 in RBCs, SYBR Green growth, 72 h; series mostly up to 28.7 µM; activity change, negative = inhibition: at the top concentration
How it was run: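 P. falciparum Dd2-infected red blood cells (2.5% hematocrit, 0.3% parasitemia) grown 72 h at 37 °C under 5% O2 with compounds in a titration, 29 uM to 0.5 nM final. Growth read as SYBR Green-1 fluorescence after ~16 h lysis; artesunate 300 nM as positive control.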
For `Cc1ccc(C(=O)NCCn2c(C)cc3ccccc32)cc1C`, the “activity change, negative = inhibition” value was 0%. For `Cc1cnc(C(=O)Nc2cccc3cccnc23)cn1`, the Potency was 2.66 µM (active). With `COc1ccc(Nc2cc(C)c3cc(NC(=O)c4cc(OC)cc(OC)c4)ccc3n2)cc1` the Potency was 0.75 µM (active). With `COCCCn1c(=N)c(C(=O)NCC2CCCO2)cc2c(=O)n3cc(C)ccc3nc21` (stereo unspecified) the “activity change, negative = inhibition” value was 20.7%. With `COc1cc2nc(NCc3ccccc3Cl)n3nc(-c4cccnc4)nc3c2cc1OC` the Potency was 2.11 µM (active). In the case of `CC1CCc2cc(F)ccc2N1C(=O)CSc1nnc2c(n1)[nH]c1ccccc12` (stereo unspecified), the Potency is reported as 7.5 µM (active). In the case of `CC1(COc2ccccc2)COc2ccc(C(=O)NCc3cnccn3)cc2N1` (stereo unspecified), the “activity change, negative = inhibition” value is reported as 53.5% [at 43.1 µM]. For `N#Cc1ccc(CN2C[C@@H]3C(=O)N(CCN4CCc5ccccc5C4)C(=O)[C@@H]3C2)cc1`, the “activity change, negative = inhibition” value was -14.5%. For `O[C@]1(c2ccccc2)CCN(Cc2ccncc2)C[C@H]1N1CCCC1`, the Potency was 9.44 µM (active). In the case of `Cc1cccc(NC2=C/C(=N/S(=O)(=O)c3cccs3)c3ccccc3C2=O)c1`, the Potency is reported as 0.168 µM (active). For `COCCN1CCNc2nc(CNCc3cnccn3)n(Cc3ccccc3)c2C1=O`, the “activity change, negative = inhibition” value was 0% [at 43.1 µM]. In the case of `CCc1ccc(NC(=O)CSc2nc3n[nH]c(C)c3c(=N)n2-c2ccc(C)cc2)cc1`, the Potency is reported as 6.68 µM (active). In the case of `CCOc1ccc(-c2cc3c(=O)n(CCNC(=O)c4cccc(C#N)c4)ccn3n2)cc1`, the “activity change, negative = inhibition” value is reported as -6.7%. For `CCc1noc(-c2ccn3c(CNC(=O)Cc4cccc(F)c4)nnc3c2)n1`, the “activity change, negative = inhibition” value was -18.4%. For `CCC1(O)CCCN(c2ncc(C(C)(C)C(=O)O)c(N3CCOCC3)n2)C1` (stereo unspecified), the “activity change, negative = inhibition” value was 82.3%. For `O=C(NCc1ccc(N2CCCC2)cc1)C1CCCN(c2cnn(Cc3ccccc3)c(=O)c2)C1` (stereo unspecified), the Potency was 10.6 µM (active). In the case of `Cc1noc(-c2cccc(OC3CN(S(=O)(=O)c4cn(C)cn4)C3)c2)n1`, the “activity change, negative = inhibition” value is reported as 38.6%. With `CCCc1cc(=O)oc2cc(C)cc(OCC(=O)NC3CC3)c12` the Potency was 4.73 µM (active). For `COc1ccc(C(O)(CCC(C)C)C(CN2CCOCC2)c2ccccc2)cc1` (stereo unspecified), the Potency was 5.31 µM (active). With `O=C(CCc1nc2ccccc2[nH]1)N1C[C@@H](CO)[C@H](c2ccccn2)C1` the “activity change, negative = inhibition” value was 41.4%. For `CCn1cc(C(=O)N[C@@H](CCSC)C(=O)NC(C)(C)CO)c(=O)c2cc3c(cc21)OCO3`, the Potency was 2.99 µM (active). For `COc1ccc(NC(=O)c2cc3c(N4CCSCC4)nc(C)cn3n2)cc1OC`, the “activity change, negative = inhibition” value was -5.63%. For `CNC(=O)N1CCc2c(sc3ncnc(N(C)C)c23)C1`, the “activity change, negative = inhibition” value was 3.51%. In the case of `Cc1ccccc1OCC(=O)Nc1ccccc1C(=O)OCc1cc(=O)n2ccsc2n1`, the “activity change, negative = inhibition” value is reported as 39%. In the case of `COc1ccc(C(=O)N2CCC3(CC2)OC(=O)N(Cc2ccc(O)cc2)C3(C)c2ccccc2)cn1` (stereo unspecified), the Potency is reported as 6.68 µM (active). In the case of `O=C(NCc1ccco1)C1CCc2sc(C(=O)N3CCCCCC3)cc2C1` (stereo unspecified), the “activity change, negative = inhibition” value is reported as -4.94%. With `Cc1[nH]c2c(C)cccc2c(=O)c1Br` the Potency was 5.31 µM (active). For `COc1ccc(NC(=O)c2ccc3c(c2)n(C)c(=O)c2ccnn23)cc1OC`, the “activity change, negative = inhibition” value was -18.1%. In the case of `O=C1CC(c2ccccc2)N(Cc2ccncc2)CCCN(S(=O)(=O)c2cccs2)CCN1` (stereo unspecified), the Potency is reported as 6.68 µM (active). For `C=C(C)COc1ccc(-c2ncncc2-c2ccc(Br)cc2)c(O)c1`, the “activity change, negative = inhibition” value was -25.8%. For `CCCCN1C(=O)c2[nH]nc(-c3ccccc3O)c2C1c1ccc(OCc2ccccc2)cc1` (stereo unspecified), the Potency was 5.96 µM (active). With `CC1CCN(c2nc3c(S(=O)(=O)c4ccccc4)nnn3c3ccc(Cl)cc23)CC1` the Potency was 2.66 µM (active). With `CCn1c(CO)nnc1C1CC(NC(=O)c2cnc3sccn3c2=O)C1` (stereo unspecified) the “activity change, negative = inhibition” value was -13.6%. With `O=C(Nc1ccc([C@@H](O)[C@H]2COCC(=O)N2Cc2ccccc2F)cc1)c1ccccc1` the “activity change, negative = inhibition” value was 3.31% [at 43.1 µM]. In the case of `COc1ccc(C2=C(Nc3ccc(C)cc3)c3ccccc3C2=O)cc1`, the Potency is reported as 4.73 µM (active). In the case of `CC(=O)N1Cc2ccccc2CC2(CCN(Cc3ccccn3)CC2)C1`, the “activity change, negative = inhibition” value is reported as 17.5%. With `Cc1ccccc1C(=O)N1CCC2(CC1)N(c1ccccc1)C(=O)CS2(=O)=O` the “activity change, negative = inhibition” value was 0.857%. For `CC(C)n1nc(OC(C)(C)C(=O)NCCc2cccnc2)c2cc(CN3CCOCC3)ccc21`, the “activity change, negative = inhibition” value was -3.54%. For `CCOC(=O)c1ccc(Nc2nc3nonc3nc2Nc2cccc(C)c2C)cc1`, the Potency was 8.41 µM (active). For `COc1cc2nc(N3CCN(c4cc(C)ccc4C)CC3)nc(N)c2cc1OC`, the Potency was 6.68 µM (active). In the case of `Cc1cc(C)cc(N(CC(=O)NCc2ccc3c(c2)OCO3)C(=O)CCC(=O)Nc2ccccn2)c1`, the Potency is reported as 4.22 µM (active). For `CCOC(=O)c1noc2nc(C)n(CC(=O)NC(C)CC)c(=O)c12` (stereo unspecified), the “activity change, negative = inhibition” value was 15.7%. For `COc1cccc(NC(=O)c2ccc3c(c2)NC(C)(CCCCN2CCOCC2)CO3)c1` (stereo unspecified), the “activity change, negative = inhibition” value was 2.98% [at 43.1 µM]. With `CCCc1nc2nc(C)c(NS(=O)(=O)c3ccc(F)cc3)c(=O)n2[nH]1` the “activity change, negative = inhibition” value was 15.8%. In the case of `Cc1ccc(-c2cc3c(=O)n(CCNC(=O)c4cc(F)ccc4F)ccn3n2)c(C)c1`, the “activity change, negative = inhibition” value is reported as -1.76%. For `COc1ccc(OC)c(S(=O)(=O)Nc2ccc(O)c3ccccc23)c1`, the Potency was 8.41 µM (active).

Reference: PubChem BioAssay AID1347416 (National Center for Advancing Translational Sciences (NCATS), 2020)
% is set by controls: 0 for no effect and ±100 for the full control effect; potency is the fitted concentration of half-maximal effect.
